# Laboratory results published in the OligoGym collection.
# Molecular target: CA4
# Test: pooled miR-30 sensor sort-seq; sequence = guide strand
# Conditions: shRNA
# Also: reference of the scale not given here.
row,Sequence,sensor-assay potency score (higher = more potent)
1,TTGTTCTCCAGCAACATCATCA,-1.13
2,TGTCTGTTCCTTGTCGTAGTAC,-0.69
3,TCGTAGTACAGCTTCTGAGAGA,-0.918
4,TTTTTTGTCCACCTTTGCCTTG,-1.1
5,TTGTCCACCTTTGCCTTGGTGG,-0.751
6,TGTCGTAGTACAGCTTCTGAGA,-0.691
7,TTGAACCTCGTAGCACCAGTGT,-1.16
8,TTCTCATCGCAGGTCGGTGTGG,-1.28
9,TTGTCGTAGTACAGCTTCTGAG,-1.18
10,TTGCTTCTTATCGTAGCCAGAG,-0.919
11,TTTCTCATGTACTATGTGCATC,-0.994
12,ATGTACTATGTGCATCTCCATG,-2
13,TCCAGCAACATCATCACTGAGT,-1.67
14,TTTGCTTCTTATCGTAGCCAGA,-0.836
15,TTATTTTGGACAGTCCACGTTT,-0.237
16,TTGACTGGCACCAAGCAGGGGT,-0.145
17,AATTTCGTCTTCAGGGTCCTGG,0.0795
18,TTATATGGCAAGTCGGACCAGT,0.112
19,TTCTCTGTGAAGCTGAATGGGC,-0.889

# Molecular target: CA8
# Test: as above
# Conditions: shRNA
row,Sequence,sensor-assay potency score (higher = more potent)
1,TTCTTTGGAATATACAGCCATT,-0.749
2,TATCGGAATAATATCCAGGTGA,-0.367
3,TTTGACTTCAGGATAACCTGAA,0.794
4,AAAAGCTTTGAAATTAACCGTG,-0.175
5,AAATTCTTCTATCTGTAGCTGG,0.0203
6,TTGGTGACTTCACAGTCTCGGC,-0.936
7,TTGACTTCAGGATAACCTGAAT,-1.18
8,TAACCTGAATGGTATGTCCATC,-1.33
9,TTAGGTTAATAGGAGACTGGTA,-0.274
10,AAAGCTTTGAAATTAACCGTGT,0.986
11,ATTAGCATCAGGAAACACCAGA,-0.642
12,TGCAACTATGAATCCTAGCAGC,-0.939
13,TAGATGAAGACAAACAACGCAG,0.00396
14,TAACACATGATATATATTCATA,-0.982
15,AATTCTTCTATCTGTAGCTGGG,-0.112
16,TTCGAAATTCTTCTATCTGTAG,-0.338
17,TATCTGAACAAACAGAGCAATG,-1.69
18,TTTGAGGATAAACTGAAGGTGC,-0.117
19,TTAACATGTGTCCTCAGCCTTC,-1.15
20,TTCTTCTATCTGTAGCTGGGAT,-0.262
21,TTTCTTTGGAATATACAGCCAT,0.203
